The target of test [1] is Albumin (Bos taurus) (UniProt P02769). Put plainly: bovine serum albumin binders on microarray, profiling panel, artefact control for SMM control protein annotation, biochemical, small-molecule microarray, Alexa647 label, 635/667 nm fluorescence (AID 1118).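 Further: score merges 667 nm emission intensity and signal-to-noise per printed compound spot.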 The note with it: BSA-A647 binding, fluorescence 635 nm, higher = more signal.
Test [2] is described as follows: small-molecule microarray binders of probe aXIP, primary screen, biochemical, NeuroSMM set, 635/667 nm fluorescence (AID 1119).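 Further: probe is the protein aXip251-270 applied at 1 µg/mL to compound-printed slides; binding of probe to printed compounds measured as 667 nm fluorescence plus signal to noise.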 The note with it: higher = more signal, called active from +8 up or from −8 down.
Test [3] is described as follows: small-molecule binders of probe aNOTCH3, primary screen, biochemical, small-molecule microarray, 635/667 nm fluorescence (AID 1120).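 Further: probe is a biotin-tagged antibody raised against NOTCH3 rather than NOTCH3 protein; score merges spot fluorescence near 667 nm with spot signal to noise.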 The note with it: higher = more signal.
A short description of test [4]: small-molecule binders of probe aNOTCH2, primary screen, biochemical, small-molecule microarray, 635/667 nm fluorescence (AID 1121).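 Further: score merges feature fluorescence read at 667 nm with its signal to noise.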 The conditions noted are these: higher = more signal.
For test [5], the target named is Carbonic anhydrase 2 (Homo sapiens) (UniProt P00918). As to the kind of experiment: CAII small-molecule binders, profiling panel, biochemical, small-molecule microarray, Alexa647-labelled CAII (AID 1122). The conditions noted are these: CAII-A647 binding fluorescence, higher = more signal.
Test [6] is described as follows: COS7 lysate on small-molecule microarray, probe aHis, 635 nm (AID 1123).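 Further: z-score combines 667nm fluorescence intensity with signal-to-noise per printed compound spot.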 The conditions noted are these: COS7 cell lysate, fluorescence, higher = more signal.
Test [7] in a line: compound binding in COS7 lysate, probe aLAP1, primary screen, cell lysate, small-molecule microarray (AID 1124).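 Further: lysate comes from COS7 cells expressing LAP1 and is applied at 0.3 µg/mL; score merges spot fluorescence near 667 nm with signal-to-noise over triplicate slides.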 The note with it: probe aLAP1, fluorescence, higher = more signal.
The test system of test [8] is Sam68 (KHDRBS1). Put plainly: Sam68 small-molecule binders, primary screen, biochemical, small-molecule microarray, 635 nm fluorescence (AID 1125).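 Further: score merges 667 nm channel intensity with signal to noise over triplicate slides.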 The note with it: small-molecule microarray binding, higher = more signal.
Test [9] relates to Chordin-like protein 2 (CHRDL2). As to the kind of experiment: CHRDL2 small-molecule binders, primary screen, biochemical, small-molecule microarray, 635 nm fluorescence (AID 1126).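 Further: printed compound slides probed with Chrdl2 protein at 4 µg/mL for 1 h at 4 C; score merges 667 nm emission intensity with signal to noise over three replicate slides.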 The conditions noted are these: small-molecule microarray binding, fluorescence 635 nm; higher = more signal.
The target of test [10] is Concanavalin-A (Canavalia ensiformis) (UniProt P02866). As to the kind of experiment: ConA small-molecule binders, primary screen, artefact control for SMM control protein annotation, biochemical, small-molecule microarray, Alexa647 label, 635 nm (AID 1127).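 Further: z combines 667 nm emission intensity with signal-to-noise across three replicate slides.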 The note with it: ConA-A647 binding fluorescence, higher = more signal.
Sequence of Concanavalin-A (Canavalia ensiformis) (P02866 whole entry, looked up): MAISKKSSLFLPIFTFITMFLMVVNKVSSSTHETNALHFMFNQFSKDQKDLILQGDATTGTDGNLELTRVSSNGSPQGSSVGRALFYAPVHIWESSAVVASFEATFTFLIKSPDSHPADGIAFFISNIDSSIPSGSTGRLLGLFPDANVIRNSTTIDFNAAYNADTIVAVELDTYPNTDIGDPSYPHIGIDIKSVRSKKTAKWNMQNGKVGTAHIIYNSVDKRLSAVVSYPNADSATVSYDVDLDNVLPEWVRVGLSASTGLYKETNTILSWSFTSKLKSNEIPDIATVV
A short description of test [11]: anti-His antibody binders, primary screen, artefact control for SMM control protein annotation, biochemical, small-molecule microarray, 635 nm fluorescence (AID 1128).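 Further: score merges feature fluorescence with signal-to-noise for each printed compound spot.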 The note with it: anti-His Alexa647 antibody binding, higher = more signal.
For test [12], the system named is Human papillomavirus type 1a E7 protein (residues 1-88). Put plainly: HPV1a E7 small-molecule binders, primary screen, biochemical, small-molecule microarray, residues 1-88, 635 nm (AID 1129). The note with it: small-molecule microarray binding, fluorescence 635 nm; higher = more signal.
Test [13] has as its target Focal adhesion kinase 1 (Homo sapiens) (UniProt Q05397). Put plainly: small-molecule microarray binders of FAK, primary screen, biochemical, 635/667 nm fluorescence, BSA, DTT (AID 1130).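 Further: composite of spot emission at 667 nm and signal to noise over triplicate slides.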 The note with it: PTK2 binding, 635 nm fluorescence, higher = more signal.
The subject of test [14] is Fibrinogen (Alexa647-labelled). Put plainly: fibrinogen binders on compound microarrays, profiling panel, artefact control for SMM control-protein annotation, biochemical, small-molecule microarray, 635/667 nm fluorescence (AID 1131).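 Further: z-score merges 667 nm fluorescence with per-spot signal-to-noise over triplicate slides.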 The conditions noted are these: fibrinogen-A647 binding fluorescence, higher = more signal.
Test [15] has as its target Follistatin (Homo sapiens) (UniProt P19883). As to the kind of experiment: follistatin binders on small-molecule microarrays, primary screen, biochemical, small-molecule microarray, 635/667 nm fluorescence (AID 1132). The conditions noted are these: FST binding, 635 nm fluorescence, higher = more signal.
The target of test [16] is Fibroblast growth factor 2 (Homo sapiens) (UniProt P09038). As to the kind of experiment: FGF2 binders on small-molecule microarrays, primary screen, biochemical, small-molecule microarray, 635/667 nm fluorescence (AID 1133). The conditions noted are these: small-molecule microarray binding, FGF2, fluorescence 635/667; higher = more signal.
Sequence of Fibroblast growth factor 2 (Homo sapiens) (P09038 whole entry, looked up): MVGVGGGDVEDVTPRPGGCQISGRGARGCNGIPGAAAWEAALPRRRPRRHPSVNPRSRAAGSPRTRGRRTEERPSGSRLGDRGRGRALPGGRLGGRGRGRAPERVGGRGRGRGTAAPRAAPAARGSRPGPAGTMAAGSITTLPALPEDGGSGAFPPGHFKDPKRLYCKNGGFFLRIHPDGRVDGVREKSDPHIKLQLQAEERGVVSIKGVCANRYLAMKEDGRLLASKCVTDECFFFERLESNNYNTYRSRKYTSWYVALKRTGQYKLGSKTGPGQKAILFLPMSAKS
The nature of test [17]: mitochondrial membrane potential change in A549 cells, profiling panel, cell-based, JC-1 fluorescence, basal, 24 h, 100 nL (AID 1138).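 Further: A549 lung adenocarcinoma cells under basal conditions with no added stimulus; test concentration not given here.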 The conditions noted are these: higher = more signal.
The subject of test [18] is Lefty1. As to the kind of experiment: Lefty1 binders on small-molecule microarrays, primary screen, biochemical, small-molecule microarray, 635/667 nm fluorescence (AID 1139). The note with it: small-molecule microarray binding, fluorescence 635/667; higher = more signal.
Test [19] has as its system wheat germ agglutinin (Triticum aestivum), Alexa647-labelled. As to the kind of experiment: wheat germ agglutinin binders on compound microarrays, profiling panel, artefact control for SMM control-protein annotation, biochemical, small-molecule microarray, 635/667 nm fluorescence (AID 1140).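 Further: score merges 667 nm feature emission with signal to noise over triplicate slides.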 The conditions noted are these: WGA-A647 binding, 635 nm fluorescence, higher = more signal.

The target of test [20] is Luciferin 4-monooxygenase (Photinus pyralis) (UniProt P08659). Put plainly: firefly luciferase enzyme inhibitors, primary screen, biochemical, luminescence, purified enzyme, 2006 set (AID 1141).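 Further: cell-free assay with purified firefly luciferase at 100 ng per well in PBS; test concentration not given here.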 The note with it: SteadyGlo luminescence, 30 min, higher = more signal, called active from +8 up or from −8 down.
Sequence of Luciferin 4-monooxygenase (Photinus pyralis) (P08659 whole entry, looked up): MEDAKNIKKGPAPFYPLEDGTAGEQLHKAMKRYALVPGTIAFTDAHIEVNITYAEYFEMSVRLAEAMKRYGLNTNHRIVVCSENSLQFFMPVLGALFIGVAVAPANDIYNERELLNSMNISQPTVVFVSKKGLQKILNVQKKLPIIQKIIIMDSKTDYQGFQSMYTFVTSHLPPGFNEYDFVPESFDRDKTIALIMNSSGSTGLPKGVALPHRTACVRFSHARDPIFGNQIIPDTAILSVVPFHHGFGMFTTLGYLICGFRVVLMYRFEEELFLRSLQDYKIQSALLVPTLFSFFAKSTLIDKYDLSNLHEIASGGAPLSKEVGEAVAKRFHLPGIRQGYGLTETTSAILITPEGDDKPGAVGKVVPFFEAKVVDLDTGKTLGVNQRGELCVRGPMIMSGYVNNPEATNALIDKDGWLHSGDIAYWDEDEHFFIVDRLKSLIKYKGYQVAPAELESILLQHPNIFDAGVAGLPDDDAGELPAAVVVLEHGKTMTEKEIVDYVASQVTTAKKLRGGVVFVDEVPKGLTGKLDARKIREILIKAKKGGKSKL

The record followed here is PubChem BioAssay.

The structures appear in SMILES notation. Active and inactive are the calls of the source.

Sequence of Follistatin (Homo sapiens) (P19883 whole entry, looked up): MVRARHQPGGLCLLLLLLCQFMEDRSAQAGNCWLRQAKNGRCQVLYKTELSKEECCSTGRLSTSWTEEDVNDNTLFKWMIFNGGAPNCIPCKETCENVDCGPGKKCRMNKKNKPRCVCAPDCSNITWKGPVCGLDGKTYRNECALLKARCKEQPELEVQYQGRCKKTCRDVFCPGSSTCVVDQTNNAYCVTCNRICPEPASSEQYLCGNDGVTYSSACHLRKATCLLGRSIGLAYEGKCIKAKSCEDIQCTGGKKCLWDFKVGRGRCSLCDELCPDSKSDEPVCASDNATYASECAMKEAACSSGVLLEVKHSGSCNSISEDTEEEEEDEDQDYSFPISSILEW
Sequence of Albumin (Bos taurus) (P02769 whole entry, looked up): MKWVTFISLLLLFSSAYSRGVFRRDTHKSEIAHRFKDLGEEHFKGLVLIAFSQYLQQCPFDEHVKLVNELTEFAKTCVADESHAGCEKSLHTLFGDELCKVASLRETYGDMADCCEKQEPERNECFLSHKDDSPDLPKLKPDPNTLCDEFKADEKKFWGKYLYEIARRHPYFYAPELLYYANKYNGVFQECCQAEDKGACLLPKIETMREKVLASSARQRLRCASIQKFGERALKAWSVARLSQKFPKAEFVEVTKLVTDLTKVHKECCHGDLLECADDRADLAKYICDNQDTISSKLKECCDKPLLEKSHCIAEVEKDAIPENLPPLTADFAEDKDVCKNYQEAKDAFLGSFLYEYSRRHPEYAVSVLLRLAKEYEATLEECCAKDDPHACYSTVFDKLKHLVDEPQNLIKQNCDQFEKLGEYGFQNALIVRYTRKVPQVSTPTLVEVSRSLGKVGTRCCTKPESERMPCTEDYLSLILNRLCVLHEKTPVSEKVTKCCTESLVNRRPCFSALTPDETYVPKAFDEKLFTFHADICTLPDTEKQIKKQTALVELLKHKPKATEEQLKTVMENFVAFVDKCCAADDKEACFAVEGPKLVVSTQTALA
Sequence of Focal adhesion kinase 1 (Homo sapiens) (Q05397 whole entry, looked up): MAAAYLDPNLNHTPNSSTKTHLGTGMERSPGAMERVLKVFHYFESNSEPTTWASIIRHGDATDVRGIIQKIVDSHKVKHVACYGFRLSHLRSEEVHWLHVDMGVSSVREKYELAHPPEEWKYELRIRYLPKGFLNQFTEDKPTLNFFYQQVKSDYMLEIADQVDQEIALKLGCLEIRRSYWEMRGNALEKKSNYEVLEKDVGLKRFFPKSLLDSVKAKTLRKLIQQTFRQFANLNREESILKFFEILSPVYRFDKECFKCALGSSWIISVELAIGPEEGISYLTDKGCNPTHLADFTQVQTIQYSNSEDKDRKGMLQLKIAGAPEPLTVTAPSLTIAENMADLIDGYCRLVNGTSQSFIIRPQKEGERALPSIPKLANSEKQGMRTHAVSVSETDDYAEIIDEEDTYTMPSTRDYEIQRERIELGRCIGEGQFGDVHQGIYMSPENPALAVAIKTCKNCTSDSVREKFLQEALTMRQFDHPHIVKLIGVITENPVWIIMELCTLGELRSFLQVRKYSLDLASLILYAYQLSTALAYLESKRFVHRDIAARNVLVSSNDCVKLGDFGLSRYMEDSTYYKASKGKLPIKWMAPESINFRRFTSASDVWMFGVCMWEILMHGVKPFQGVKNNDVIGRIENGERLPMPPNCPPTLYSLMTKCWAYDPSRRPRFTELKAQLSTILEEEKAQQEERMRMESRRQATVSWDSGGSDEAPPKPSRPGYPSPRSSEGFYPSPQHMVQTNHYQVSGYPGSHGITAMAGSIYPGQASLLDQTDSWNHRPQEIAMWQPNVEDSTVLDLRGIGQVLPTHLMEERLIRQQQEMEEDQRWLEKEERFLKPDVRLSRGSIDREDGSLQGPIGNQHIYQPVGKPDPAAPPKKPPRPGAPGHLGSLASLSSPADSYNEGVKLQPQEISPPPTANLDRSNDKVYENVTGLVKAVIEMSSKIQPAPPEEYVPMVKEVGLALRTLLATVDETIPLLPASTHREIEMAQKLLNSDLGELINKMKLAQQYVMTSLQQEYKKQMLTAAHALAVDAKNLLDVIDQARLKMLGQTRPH

Regarding `COc1ccc(-c2cc3c(c(CCc4ccccc4)n2)[Si](C(C)C)(C(C)C)OC3)cn1`, the composite z-score in test [1] is -0.0428; in test [3], -0.152; in test [4] it was -0.169; in [5] it was -0.173; in test [6] it was 0.132; in [7], -0.376. For the same compound, the composite z-score in [8] was -0.296; in test [9] it was 0.105; in [10], -0.0689; in [11], 0.0933; in [12], -0.765; in [13], -0.192. Besides, the composite z-score in test [14] was -0.284; in test [15], 0.323; in [16], -0.025; in test [18], 0.496; in [19], -0.289. Also, the composite Z-score in test [2] is 0.147 (inactive). The z-score was -0.585 in test [17] and 1.17 (inactive) in test [20].
In the case of `CCCCO[C@H]1C[C@H]2C(I)=C[C@@H]1C(=O)[C@]21CO1`, the composite z-score was -0.369 in test [1]; -0.0311 in test [3]; -0.25 in [4]; -0.302 in [5]; -0.196 in [6]; -0.287 in [7]. Besides, the composite z-score in [8] was -0.414; in test [9] it was 0.377; in test [10], 0.267; in test [11] it was 1.74; in [12] it was -0.522; in test [13], 0.047. Further, the composite z-score in test [14] is -0.886; in test [15], 0.145; in test [16], 0.129; in [18], 0.351; in test [19], -0.164. For the same compound, the composite Z-score in [2] is -0.014 (inactive). Moreover, the z-score in [17] is 0.258; in test [20], 0.274 (inactive).
For the compound `CCOC(=O)C1=C[C@@H](c2ccccc2)N(S(=O)(=O)c2ccc(C)cc2)[C@H]1c1ccccc1Cl`, the composite z-score turned out to be 0.729 in test [1]; 0.112 in test [3]; 0.23 in test [4]; 0.389 in test [5]; 1.66 in test [6]; 0.772 in [7]. Also, the composite z-score in test [8] was found to be 1.26; in test [9] it was 0.359; in test [10], 0.752; in test [11] it was 0.857; in [12], 1.17; in [13], 1.6. Moreover, the composite z-score in test [14] was 0.86; in test [15], 0.761; in test [16] it was 0.414; in [18] it was 0.838; in test [19], 0.778. The composite Z-score in [2] is 0.0277 (inactive). Besides, the results for the z-score in test [17] and in test [20] were 1.53 and 0.86 (inactive), respectively.
As to `COCCOC(=O)N1C(=O)[C@@]2(c3cc(C#CC4=CCCCC4)ccc31)[C@H](C(=O)N1CCCCCCC1)[C@H]1C(=O)O[C@H](c3ccccc3)[C@H](c3ccccc3)N1[C@@H]2c1ccc(O)cc1`, the composite z-score in test [1] is 0.25; in test [3], 0.183; in test [4], 0.103; in [5], 0.334; in test [6] it was 2.17; in test [7] it was 0.147. The composite z-score in test [8] is 1.25; in test [9] it was 0.277; in test [10], 0.622; in test [11], -0.014; in [12], 1.13; in test [13], 0.701. The composite z-score in test [14] is -0.0414; in [15], 1.12; in test [16] it was 0.446; in test [18], 0.486; in test [19] it was 0.436. Moreover, the composite Z-score in [2] is 0.0769 (inactive). Besides, the values for the z-score in test [17] and in test [20] were 0.5 and -5.8 (inactive), respectively.
Consider `COCCOC(=O)N1C(=O)[C@@]2(c3cc(C#CCC(C(=O)OC)C(=O)OC)ccc31)[C@H](C(=O)N1CCc3cc(OC)c(OC)cc3C1)[C@H]1C(=O)O[C@H](c3ccccc3)[C@H](c3ccccc3)N1[C@@H]2c1ccc(OCCO)cc1`, for which the composite z-score in [1] is -0.525; in [3], 0.15; in test [4] it was -0.0357; in [5], 0.357; in test [6], 1.2; in [7], 0.519. For the same compound, the composite z-score in test [8] turned out to be 1.29; in [9], 0.837; in test [10], 1.11; in test [11] it was 2.19; in test [12], 1.2; in test [13], 0.497. The composite z-score in [14] turned out to be 0.783; in test [15], 1.31; in [16], 1.45; in test [18], 1.02; in [19] it was 0.519. In test [2], the composite Z-score was 0.654 (inactive). For the same compound, the z-score in test [17] was -1.04; in test [20], -1.25 (inactive).
For `CN(C)CCCNC(=O)[C@@H]1c2ccccc2C(=O)N(Cc2ccccc2Cl)[C@H]1c1ccc(CO)cc1`, the composite z-score in test [1] was 0.301; in test [3], -0.236; in test [4], -0.0993; in test [5], 0.73; in test [6], 1.17; in test [7], 0.982. Also, the composite z-score in test [8] was 0.671; in test [9] it was -0.349; in test [10], -0.284; in [11], 1.3; in test [12] it was 0.51; in [13], -0.0522. In addition, the composite z-score in test [14] was 0.462; in test [15] it was -0.0713; in [16], -0.0728; in test [18], -0.92; in test [19], 1.05. Also, the composite Z-score in [2] is 0.247 (inactive). The z-score in test [17] was 1.53; in test [20] it was -0.751 (inactive).
